# Screens: PubChem BioAssay, National Center for Advancing Translational Sciences (NCATS)
# Compounds with a hit are over-represented: about 12% of the library has one in this group of screens.
# HP1b binding inh: HTS for Inhibitors of HP1-beta Chromodomain Interactions with Methylated Histone Tails | Chromobox protein homolog 1 (Homo sapiens), P83916 | Potency, µM (top dose mostly 114 µM), without a hit: top-dose activity change, negative = inhibition, actives largely listed as inhibitors | 390,000 compounds, 0.56% hits | AlphaScreen HP1-beta / biotin-H3K9me3 peptide binding; further: nearly all actives have a fitted effect of over 70% in size
#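 AlphaScreen: HP1-beta (50 nM) preformed 30 min with biotin-H3(1-18)K9me3 peptide (50 nM) in PBS pH 7.4, 0.01% Tween-20. Compound added for 30 min at RT, then streptavidin donor/nickel chelate acceptor beads (10 ug/mL) for 30 min.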
# BAZ2B inh: qHTS Assay for Inhibitors of BAZ2B | 360,000 compounds, 4.4% hits | Bromodomain adjacent to zinc finger domain protein 2B (Homo sapiens), Q9UIF8 | Potency, µM (top dose mostly 114 µM), inactives show at the top dose activity change, negative = inhibition, usual class: inhibitors | AlphaScreen BAZ2B-H3K14Ac peptide displacement | AID 504333, 2011; further: on the % scale 0 is the no-effect control and ±100 the full control effect; nearly all actives have a fitted effect of over 60% in size
#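 AlphaScreen luminescence quantifies BAZ2B engagement of H3K14Ac peptide; the protein and biotinylated peptide are both at 50 nM final, buffer PBS pH 7.4 with 0.01% Tween-20, all steps at room temperature.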
# G9a block: qHTS Assay for Inhibitors of Histone Lysine Methyltransferase G9a | G9a H3K9 monomethylation, AlphaScreen, 2 h | Potency, µM (highest dose often 102 µM), for the others: at the top dose activity, negative = inhibition, hits mostly inhibitors | 350,000 compounds, 8.8% hits | AID 504332, 2011; further: on the % scale 0 is the no-effect control and ±100 the full control effect; nearly all actives have a fitted effect of over 75% in size
#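 AlphaScreen read-out: biotin-H3K9 peptide (500 nM) methylation by 20 nM enzyme with 20 uM SAM, 2 h at room temperature after 15 min compound preincubation; anti-monomethyl H3K9 antibody plus donor/acceptor beads, 10 min dark.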
# JMJD2A Tudor: qHTS Assay for Inhibitors of JMJD2A-Tudor Domain; AID 504339, 2011; Lysine-specific demethylase 4A (Homo sapiens), O75164; 390,000 compounds, 4.4% hits; AlphaScreen JMJD2A-Tudor / H3K4me3 peptide binding; Potency, µM (highest dose often 114 µM), inactives show at the highest dose activity change, negative = inhibition, actives largely listed as inhibitors; further: on the % scale 0 is the no-effect control and ±100 the full control effect; nearly all actives have a fitted effect of over 50% in size
# Sfp inh: qHTS Assay for Inhibitors of Bacillus subtilis Sfp phosphopantetheinyl transferase (PPTase); 4'-phosphopantetheinyl transferase ffp (Bacillus subtilis), Q9F4F7; Biochemical Sfp PPTase activity, qHTS; Potency, µM, for inactives: largest response in the series, negative = inhibition, most hits filed as inhibitors; 310,000 compounds, 3.5% hits; AID 1490, 2009;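 further: the enzyme is Sfp with the accession as filed and its product quenches rhodamine fluorescence; 0% = enzyme reaction without inhibitor and -100% = no enzyme wells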
#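 Compounds were incubated with enzyme (final 15 nM) for 15 min at room temperature before substrate addition started the reaction. Fluorescence at 525 nm excitation, 598 nm emission was recorded immediately and after 30 minutes.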
# An asterisk follows results filed as active; ? = inconclusive; . = no result shown; [ ] = another dose, or the depositor's remark. The call rests on the fitted dose curve; in most records, active means well fitted curve in the direction sought with a large enough effect; inconclusive means small, poorly fitted or top-dose-only effect, or another doubt; inactive means no such curve, though single readings can be large; an effect the other way counts as inactive or inconclusive. Potency means the concentration at half of the fitted maximal effect.
SMILES,HP1b binding inh,BAZ2B inh,G9a block,JMJD2A Tudor,Sfp inh
Cc1ccccc1CNC(=O)c1ccccc1N(C)S(=O)(=O)c1ccccc1,31.4%,-1.7%,.,-12.9%,13.1%
Nc1c(C(=O)Nc2ccc(Cl)cc2)sc2nc(N3CCOCC3)c3c(c12)CCCC3,13.3%,-13.3%,22.4µM*,-18.7%,-10.0%
COc1ccc(OC)c(/C=C2\SC(=S)N(C(C(=O)O)c3ccccc3)C2=O)c1 (stereo unspecified),5.8%,-32.7%,.,-27.6%,56.2µM*
CC(=O)c1ccc(NC(=S)NCc2ccco2)cc1,28.5%,?,.,-17.1%,-5.2%
CCc1sc(-c2cc3ccc(O)cc3oc2=O)nc1-c1ccc(C)cc1,95.0%[57 µM],.,.,86.9%[57.1 µM],.
Cc1ccc(Cn2c(=N)n(CC(O)COc3ccccc3)c3ccccc32)cc1 (stereo unspecified),6.5%,-27.6%,?,-24.3%,22.4µM*
COc1cc2c(cc1OC)C(c1ccc(SC)cc1)CC(=O)N2 (stereo unspecified),-5.1%,?,.,?,89.1µM*
O=C(CSc1nc2ccc(Cl)cc2[nH]1)c1ccc2c(c1)OCO2,21.6%,50.1µM*,35.5µM*,22.4µM*,79.4µM*
CCc1ccc(-c2cc(C)no2)cc1S(=O)(=O)Nc1ccc(Cl)cc1,7.8%,7.2%,11.5%[59 µM],-21.4%,.
CCOCCn1c(=NC(=O)CSCC(=O)Nc2cc(C)on2)sc2cc(OC)ccc21,31.5%,-2.8%,.,-8.2%,7.4%
Cc1ccc(C)c(N(C(=O)Cn2nnc(-c3cccs3)n2)C(C(=O)NC2CCCC2)c2ccncc2)c1 (stereo unspecified),4.0%,7.3%,.,-1.8%,0.3%
O=C(CCCN1C(=O)/C(=C\c2ccccc2)SC1=S)Nc1ccc(C(=O)O)cc1,-23.1%,-26.4%,?,?,6.9%
C=CCNC(=S)NNC(=O)c1ccc(OCCCC)cc1,47.9%,2.7%,5.4%[59 µM],-11.0%,21.1%
Cc1cccc(NC(=O)C2CCN(C(=O)c3ccc(F)cc3)CC2)n1,44.9%,8.0%,-3.0%,-7.6%,.
Cc1ccccc1-c1ccc2ncnc(NCc3cccnc3)c2c1,.,.,-8.0%[0.501 µM],.,-17.6%
CCN(CC)CCOC(=O)C1(c2ccc(OC)c(OC)c2)CCCC1,29.8%,-9.8%,?,-18.7%,79.4µM*
O=C(CNc1ccc(Cl)c(C(F)(F)F)c1)N1CCN(S(=O)(=O)c2ccccc2)CC1,-33.2%,.,.,79.4µM*,.
COc1cccc(C2c3cc4c(cc3OC(N3CCOCC3)C2C)OCO4)c1O (stereo unspecified),?,.,.,39.8µM*,.
CCOc1ccc(-c2nnc(SCC(=O)Nc3ccc(C)cc3Cl)o2)cc1,58.1%,-19.1%,?,-25.5%,.
O=C(NCCc1c[nH]c2ccccc12)/C(=C/c1ccco1)NC(=O)c1ccco1,-9.6%,-24.6%,-2.4%,-16.2%,29.0%
Cc1ccc(NC(=O)CCn2cccc2)cc1C,-15.6%,?,50.1µM*,?,-7.4%
CCCCc1nc2c(c3c1CC(C)OC3)CN(CCOc1ccccc1)CC2 (stereo unspecified),.,.,.,.,15.6%
CC(C)(C)c1nc(SCC(=O)NCc2ccco2)c2ccccc2n1,8.2%,?,50.1µM*,-30.6%,-16.8%
CCOC(=O)c1c(C)[nH]c(NC(=O)NNC(=O)c2ccccc2Cl)c1C,32.7%,4.2%,18.6%[2.33 µM],-15.7%,.
Cc1cccc(NC(=O)CC(=O)Nc2cccc(C)c2)c1,24.8%,1.8%,17.6%,-2.0%,3.5%
Cn1cc([N+](=O)[O-])c(C(=O)N/N=C/c2ccc([N+](=O)[O-])cc2)n1,34.9%,-2.7%,21.4%,-18.2%,-2.3%
O=C(NCc1ccccc1)NCc1cccs1,26.1%,-2.3%,.,-6.9%,14.8%
Cc1ccc(NCC(=O)Nc2ccc(Br)cc2)cc1C,37.4%,?,56.2µM*,-15.3%,14.6%
